About 2,000 (36%) of roughly 5,500 compounds were called active. Another 18% or so got no clear call; they are omitted. Rule as the data show it: active = normalized growth mostly below about 0.91 (no sharp cut-off); inconclusive = no clear call, values can overlap the other calls; inactive = mostly above about 0.92. The list shows a part of the results.
Assay: chemical genetic growth profiling, strain panel (AID 1159580);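 also: tested at 20 µM; growth read once vehicle control cultures reached saturation at 30 °C; 1 = growth at the plate median or of vehicle wells; lower values mean less growth of the strain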
Details: growth OD
[1] = S. cerevisiae deletion strains, locus YCL061C, strain MRC1, active compounds read low

Measured: normalized growth

Cc1c(Cl)cccc1SCC(=O)O
active: S. cerevisiae deletion strains, locus YMR219W, strain ESC1, active compounds read low 0.945
inactive: S. cerevisiae deletion strains, locus YAL013W, strain DEP1, active compounds read low 0.944 | S. cerevisiae deletion strains, locus YBR229C, strain ROT2, active compounds read low 0.958 | [1] 0.989 | S. cerevisiae deletion strains, locus YDL101C, strain DUN1, active compounds read low 0.973 | S. cerevisiae deletion strains, locus YDL134C, strain PPH21, active compounds read low 1.01 | S. cerevisiae deletion strains, locus YDR150W, strain NUM1, active compounds read low 0.926 | S. cerevisiae deletion strains, locus YEL061C, strain CIN8, active compounds read low 0.977 | S. cerevisiae deletion strains, locus YGR078C, strain PAC10, active compounds read low 0.964 | S. cerevisiae deletion strains, locus YHR030C, strain SLT2, active compounds read low 1.06 | S. cerevisiae deletion strains, locus YHR087W, strain rtc3, active compounds read low 0.984 | S. cerevisiae deletion strains, locus YJR043C, strain POL32, active compounds read low 0.973 | S. cerevisiae deletion strains, locus YJR075W, strain HOC1, active compounds read low 0.937 | S. cerevisiae deletion strains, locus YKL190W, strain CNB1, active compounds read low 1.01 | S. cerevisiae deletion strains, locus YLR039C, strain RIC1, active compounds read low 1 | S. cerevisiae deletion strains, locus YLR058C, strain SHM2 (second series), active compounds read low 0.967 | S. cerevisiae deletion strains, locus YLR085C, strain ARP6, active compounds read low 1.03 | S. cerevisiae deletion strains, locus YLR262C, strain YPT6, active compounds read low 0.995 | S. cerevisiae deletion strains, locus YML094W, strain GIM5, active compounds read low 0.997 | S. cerevisiae deletion strains, locus YMR263W, strain SAP30, active compounds read low 0.941 | S. cerevisiae deletion strains, locus YNL153C, strain GIM3, active compounds read low 0.942 | S. cerevisiae deletion strains, locus YNL298W, strain CLA4 (second series), active compounds read low 1.02 | S. cerevisiae deletion strains, locus YNL322C, strain KRE1, active compounds read low 0.944 | S. cerevisiae deletion strains, locus YNR030W, strain Alg12, active compounds read low 1 | S. cerevisiae deletion strains, locus YPL055C, strain LGE1, active compounds read low 0.837 | S. cerevisiae deletion strains, locus YPL241C, strain CIN2, active compounds read low 1 | S. cerevisiae deletion strains, locus YPR135W, strain CTF4, active compounds read low 1.06 | S. cerevisiae strains, strain wild type, active compounds read low 1.01

Cc1cccc(Nc2cc(Cl)nc(SCC(=O)O)n2)c1C
inactive: S. cerevisiae deletion strains, locus YAL021C, strain ccr4, active compounds read low 0.932 | S. cerevisiae deletion strains, locus YAL026C, strain drs2, active compounds read low 1.01 | S. cerevisiae deletion strains, locus YAL030W, strain snc1, active compounds read low 1 | S. cerevisiae deletion strains, locus YBL061C, strain skt5, active compounds read low 0.999 | S. cerevisiae deletion strains, locus YBR009C, strain hhf1, active compounds read low 1.06 | S. cerevisiae deletion strains, locus YBR023C, strain chs3, active compounds read low 1 | S. cerevisiae deletion strains, locus YBR171W, strain sec66, active compounds read low 0.988 | S. cerevisiae deletion strains, locus YBR231C, strain swc5, active compounds read low 1.01 | S. cerevisiae deletion strains, locus YBR279W, strain paf1, active compounds read low 1.01 | S. cerevisiae deletion strains, locus YCL011C, strain gbp2, active compounds read low 0.987 | S. cerevisiae deletion strains, locus YCL016C, strain dcc1, active compounds read low 1.01 | [1] 0.984 | S. cerevisiae deletion strains, locus YCL069W, strain vba3, active compounds read low 0.99 | S. cerevisiae deletion strains, locus YCR088W, strain abp1, active compounds read low 0.988 | S. cerevisiae deletion strains, locus YDL005C, strain med2, active compounds read low 0.99 | S. cerevisiae deletion strains, locus YDL040C, strain nat1, active compounds read low 0.996 | S. cerevisiae deletion strains, locus YDR001C, strain nth1, active compounds read low 0.984 | S. cerevisiae deletion strains, locus YDR069C, strain doa4, active compounds read low 0.998 | S. cerevisiae deletion strains, locus YDR137W, strain rgp1, active compounds read low 0.934 | S. cerevisiae deletion strains, locus YDR159W, strain sac3, active compounds read low 1.03 | S. cerevisiae deletion strains, locus YDR195W, strain ref2 0.987 | S. cerevisiae deletion strains, locus YDR297W, strain sur2, active compounds read low 0.991 | S. cerevisiae deletion strains, locus YDR334W, strain swr1, active compounds read low 0.969 | S. cerevisiae deletion strains, locus YDR335W, strain msn5, active compounds read low 0.996 | S. cerevisiae deletion strains, locus YDR392W, strain spt3, active compounds read low 0.965 | S. cerevisiae deletion strains, locus YEL003W, strain gim4, active compounds read low 0.999 | S. cerevisiae deletion strains, locus YEL037C, strain rad23, active compounds read low 0.999 | S. cerevisiae deletion strains, locus YEL061C, strain CIN8 (second series), active compounds read low 0.991 | S. cerevisiae deletion strains, locus YER015W, strain faa2, active compounds read low 1.02 | S. cerevisiae deletion strains, locus YER016W, strain bim1, active compounds read low 1.01 | S. cerevisiae deletion strains, locus YER111C, strain swi4, active compounds read low 1.01 | S. cerevisiae deletion strains, locus YER155C, strain BEM2 (second series), active compounds read low 1.04 | S. cerevisiae deletion strains, locus YFR010W, strain ubp6, active compounds read low 1 | S. cerevisiae deletion strains, locus YGL167C, strain pmr1, active compounds read low 0.997 | S. cerevisiae deletion strains, locus YGL173C, strain kem1, active compounds read low 1 | S. cerevisiae deletion strains, locus YGL227W, strain vid30, active compounds read low 1 | S. cerevisiae deletion strains, locus YGL240W, strain doc1, active compounds read low 1.03 | S. cerevisiae deletion strains, locus YGL253W, strain hxk2, active compounds read low 1.01 | S. cerevisiae deletion strains, locus YHR013C, strain ard1, active compounds read low 0.977 | S. cerevisiae deletion strains, locus YHR027C, strain rpn1, active compounds read low 0.987 | S. cerevisiae deletion strains, locus YHR142W, strain chs7, active compounds read low 0.936 | S. cerevisiae deletion strains, locus YJL092W, strain hpr5, active compounds read low 0.983 | S. cerevisiae deletion strains, locus YJL095W, strain BCK1 (second series), active compounds read low 0.987 | S. cerevisiae deletion strains, locus YJL115W, strain asf1, active compounds read low 0.98 | S. cerevisiae deletion strains, locus YJL129C, strain trk1, active compounds read low 0.986 | S. cerevisiae deletion strains, locus YJL154C, strain vps35, active compounds read low 0.992 | S. cerevisiae deletion strains, locus YJL164C, strain tpk1, active compounds read low 0.978 | S. cerevisiae deletion strains, locus YJL166W, strain qcr8, active compounds read low 1.01 | S. cerevisiae deletion strains, locus YJL187C, strain SWE1, active compounds read low 0.996 | S. cerevisiae deletion strains, locus YKL160W, strain elf1, active compounds read low 0.955 | S. cerevisiae deletion strains, locus YKR026C, strain gcn3, active compounds read low 0.988 | S. cerevisiae deletion strains, locus YKR091W, strain srl3, active compounds read low 0.989 | S. cerevisiae deletion strains, locus YLL001W, strain dnm1, active compounds read low 1 | S. cerevisiae deletion strains, locus YLL026W, active compounds read low 0.992 | S. cerevisiae deletion strains, locus YLL041C, strain sdh2, active compounds read low 0.99 | S. cerevisiae deletion strains, locus YLR027C, strain aat2, active compounds read low 0.993 | S. cerevisiae deletion strains, locus YLR221C, strain rsa3, active compounds read low 0.997 | S. cerevisiae deletion strains, locus YLR258W, strain gsy2, active compounds read low 1.01 | S. cerevisiae deletion strains, locus YLR262C, strain YPT6 (second series), active compounds read low 0.962 | S. cerevisiae deletion strains, locus YLR320W, strain mms22, active compounds read low 0.989 | S. cerevisiae deletion strains, locus YLR342W, strain FKS1, active compounds read low 1 | S. cerevisiae deletion strains, locus YLR357W, strain rsc2, active compounds read low 1.02 | S. cerevisiae deletion strains, locus YLR370C, strain arc18, active compounds read low 0.992 | S. cerevisiae deletion strains, locus YLR384C, strain iki3, active compounds read low 0.998 | S. cerevisiae deletion strains, locus YML120C, strain ndi1, active compounds read low 0.986 | S. cerevisiae deletion strains, locus YMR058W, strain fet3, active compounds read low 0.983 | S. cerevisiae deletion strains, locus YMR125W, strain sto1, active compounds read low 0.988 | S. cerevisiae deletion strains, locus YMR129W, active compounds read low 0.973 | S. cerevisiae deletion strains, locus YMR205C, strain PFK2, active compounds read low 1.05 | S. cerevisiae deletion strains, locus YMR231W, strain pep5, active compounds read low 0.992 | S. cerevisiae deletion strains, locus YNL071W, strain lat1, active compounds read low 0.985 | S. cerevisiae deletion strains, locus YNL209W, strain ssb2, active compounds read low 0.993 | S. cerevisiae deletion strains, locus YNL248C, strain rpa49, active compounds read low 0.933 | S. cerevisiae deletion strains, locus YNL322C, strain KRE1 (second series), active compounds read low 0.996 | S. cerevisiae deletion strains, locus YNR049C, strain mso1, active compounds read low 0.988 | S. cerevisiae deletion strains, locus YOR001W, strain rrp6, active compounds read low 0.974 | S. cerevisiae deletion strains, locus YOR070C, strain gyp1, active compounds read low 1 | S. cerevisiae deletion strains, locus YOR080W, strain dia2, active compounds read low 1.02 | S. cerevisiae deletion strains, locus YOR083W, strain WHI5, active compounds read low 0.942 | S. cerevisiae deletion strains, locus YOR106W, strain vam3, active compounds read low 0.946 | S. cerevisiae deletion strains, locus YOR265W, strain rbl2, active compounds read low 0.992 | S. cerevisiae deletion strains, locus YOR270C, strain vph1, active compounds read low 0.972 | S. cerevisiae deletion strains, locus YOR290C, strain snf2, active compounds read low 0.976 | S. cerevisiae deletion strains, locus YPL051W, strain arl3, active compounds read low 0.974 | S. cerevisiae deletion strains, locus YPL078C, strain atp4, active compounds read low 0.925 | S. cerevisiae deletion strains, locus YPL106C, strain sse1, active compounds read low 1.01 | S. cerevisiae deletion strains, locus YPL240C, strain hsp82, active compounds read low 0.978

From PubChem BioAssay AID1159580 (chemical genetic matrix, 2015)
